{
  "source": "ChEMBL document CHEMBL3988442",
  "about": "“University of Dundee, Small-Polar-MMV Screening Library” (2021)",
  "system": "Leishmania donovani",
  "assay": "Leishmania intramacrophage assay",
  "format": "functional, organism-based",
  "set-up": "scale not given: in the data most compounds retested in dose-response had high values",
  "note": "Out of some 69,000 compounds screened, about 1,000 (1.4%) showed an effect of 50% or more. For the sample, strong results were picked, then their nearest neighbours and some compounds at random.",
  "data": [
    {"smiles": "Cc1cc2c(N)nc(=O)n(CC(=O)Nc3ccccc3)c2s1", "values": [
      {"measurement": "Percent Effect", "setting": "30.3 µM, […]", "value": 6.295, "unit": "%"}
    ]},
    {"smiles": "Cc1cc2c(N)nc(=O)n(CC(=O)Nc3cccc(Cl)c3)c2s1", "values": [
      {"measurement": "Percent Effect", "setting": "30.3 µM, […]", "value": 52.64, "unit": "%"}
    ]},
    {"smiles": "COc1cccc(NC(=O)Cn2c(=O)nc(N)c3cc(C)sc32)c1", "values": [
      {"measurement": "Percent Effect", "setting": "30.3 µM, […]", "value": 12.79, "unit": "%"}
    ]},
    {"smiles": "Cc1nc(CN2CCN(C(=O)NC(C)Cn3ccnc3)CC2)cs1", "note": "(stereo not given)", "values": [
      {"measurement": "Percent Effect", "setting": "30 µM", "value": 14.72, "unit": "%"}
    ]},
    {"smiles": "CNC(=O)C1CCN(CC(=O)Nc2cc(C(C)C)no2)CC1", "values": [
      {"measurement": "Percent Effect", "setting": "30 µM", "value": 21.46, "unit": "%"}
    ]},
    {"smiles": "CS(=O)(=O)NCc1noc2c1CN(C(=O)C1CCC1)CC2", "values": [
      {"measurement": "Percent Effect", "setting": "30.3 µM, […]", "value": 11.5, "unit": "%"}
    ]},
    {"smiles": "CCN1CC(CN(C)Cc2nc(-c3ccc(F)cc3)oc2C)CC1=O", "note": "(stereo not given)", "values": [
      {"measurement": "Percent Effect", "setting": "30.3 µM, […]", "value": 13.51, "unit": "%"}
    ]},
    {"smiles": "CCN1CC(CN(C)Cc2nc(-c3ccc(C)o3)oc2C)CC1=O", "note": "(stereo not given)", "values": [
      {"measurement": "Percent Effect", "setting": "30.3 µM, […]", "value": 59.94, "unit": "%"}
    ]},
    {"smiles": "CCN1CC(CN(C)Cc2nc(-c3ccoc3)oc2C)CC1=O", "note": "(stereo not given)", "values": [
      {"measurement": "Percent Effect", "setting": "30.3 µM, […]", "value": -10.15, "unit": "%"}
    ]},
    {"smiles": "CN(C)C(=O)C1(c2cnccn2)CCCN1C(=O)Cc1ccsc1", "note": "(stereo not given)", "values": [
      {"measurement": "Percent Effect", "setting": "30.3 µM, […]", "value": 25.36, "unit": "%"}
    ]},
    {"smiles": "CCn1c(C)nc2cc(NC(=O)CC3CCN(S(C)(=O)=O)CC3)ccc21", "values": [
      {"measurement": "Percent Effect", "setting": "30.3 µM, […]", "value": 32.47, "unit": "%"}
    ]},
    {"smiles": "CNC(=O)c1ncn2c1CN(CCC(C)C)S(=O)(=O)c1ccccc1-2", "values": [
      {"measurement": "Percent Effect", "setting": "30.3 µM, […]", "value": 54.17, "unit": "%"}
    ]},
    {"smiles": "CC(C)CCN1Cc2c(C(=O)O)ncn2-c2ccccc2S1(=O)=O", "values": [
      {"measurement": "Percent Effect", "setting": "30 µM, 30.03 µM", "value": -20.47, "unit": "%"}
    ]},
    {"smiles": "CCN1Cc2c(C(=O)NC)ncn2-c2ccccc2S1(=O)=O", "values": [
      {"measurement": "Percent Effect", "setting": "30.3 µM, […]", "value": 2.291, "unit": "%"}
    ]},
    {"smiles": "COc1ccc(CNC(=O)c2ccoc2CN2CCNC(=O)C2)cc1", "values": [
      {"measurement": "Percent Effect", "setting": "30.3 µM, […]", "value": -8.396, "unit": "%"}
    ]},
    {"smiles": "CC(C)N(C)Cc1cn2c(n1)CN(C(=O)c1ccc[nH]1)CC2", "values": [
      {"measurement": "Percent Effect", "setting": "30.3 µM, […]", "value": 13.65, "unit": "%"}
    ]},
    {"smiles": "Cc1cc(-c2cnc(C(C)C)nc2CN(C)C(=O)c2ccccn2)on1", "values": [
      {"measurement": "Percent Effect", "setting": "30.3 µM, […]", "value": 10.54, "unit": "%"}
    ]},
    {"smiles": "CC(C)N(C)CCCNC(=O)c1cnn(C(C)(C)C)c1C(F)(F)F", "values": [
      {"measurement": "Percent Effect", "setting": "30.3 µM, […]", "value": 10.25, "unit": "%"}
    ]},
    {"smiles": "OC1(CN2CCC(Oc3cccc(C(F)(F)F)c3)CC2)CCNC1", "note": "(stereo not given)", "values": [
      {"measurement": "Percent Effect", "setting": "30.3 µM, […]", "value": 100.3, "unit": "%"}
    ]},
    {"smiles": "Nc1cc(C(=O)N2CCC(Oc3cccc(C(F)(F)F)c3)CC2)ccn1", "values": [
      {"measurement": "Percent Effect", "setting": "30.3 µM, […]", "value": 3.315, "unit": "%"}
    ]},
    {"smiles": "OC1(CNCCN2CCc3ccccc32)CNCCOC1", "note": "(stereo not given)", "values": [
      {"measurement": "Percent Effect", "setting": "30.3 µM, […]", "value": 12.43, "unit": "%"}
    ]},
    {"smiles": "FC(F)(F)c1cccc(OC2CCN(Cc3c[nH]cn3)CC2)c1", "values": [
      {"measurement": "Percent Effect", "setting": "30.3 µM, […]", "value": 0.2013, "unit": "%"}
    ]},
    {"smiles": "FC(F)(F)c1cccc(OC2CCN(Cc3ncc[nH]3)CC2)c1", "values": [
      {"measurement": "Percent Effect", "setting": "30.3 µM, […]", "value": 17.17, "unit": "%"}
    ]},
    {"smiles": "OC1(CN2CCC(Oc3cccnc3)CC2)CNCCOC1", "note": "(stereo not given)", "values": [
      {"measurement": "Percent Effect", "setting": "30.3 µM, […]", "value": -1.613, "unit": "%"}
    ]},
    {"smiles": "O=C(c1ccncc1)N1CCC(Oc2cccc(C(F)(F)F)c2)CC1", "values": [
      {"measurement": "Percent Effect", "setting": "30.3 µM, […]", "value": 7.291, "unit": "%"}
    ]},
    {"smiles": "CC(N)C(=O)N1CCC(Oc2cccc(C(F)(F)F)c2)CC1", "note": "(stereo not given)", "values": [
      {"measurement": "Percent Effect", "setting": "30.3 µM, […]", "value": 75.62, "unit": "%"}
    ]},
    {"smiles": "OC1(CN2CCC(Oc3cccc(C(F)(F)F)c3)CC2)CNCCOC1", "note": "(stereo not given)", "values": [
      {"measurement": "Percent Effect", "setting": "30.3 µM, […]", "value": 78.32, "unit": "%"}
    ]},
    {"smiles": "OC1(CN2CCCC2)COCCN(c2cc(C(F)(F)F)ccn2)C1", "note": "(stereo not given)", "values": [
      {"measurement": "Percent Effect", "setting": "30.3 µM, […]", "value": 29.85, "unit": "%"}
    ]},
    {"smiles": "FC(F)(F)c1cccc(OC2CCN(Cc3ccccn3)CC2)c1", "values": [
      {"measurement": "Percent Effect", "setting": "30.3 µM, […]", "value": -24.32, "unit": "%"}
    ]},
    {"smiles": "OC1(CN2CCN(c3cccc(C(F)(F)F)c3)CC2)CNCCOC1", "note": "(stereo not given)", "values": [
      {"measurement": "Percent Effect", "setting": "30.3 µM, […]", "value": 51.12, "unit": "%"}
    ]},
    {"smiles": "CCC[C@H]1CN(S(C)(=O)=O)C[C@@H]1NC(=O)CCCn1ccnc1", "values": [
      {"measurement": "Percent Effect", "setting": "30.3 µM, […]", "value": -3.317, "unit": "%"}
    ]},
    {"smiles": "CC(C)CCN(C)C(=O)c1cc(CN2CCC(O)CC2)on1", "values": [
      {"measurement": "Percent Effect", "setting": "30.3 µM, […]", "value": 25.01, "unit": "%"}
    ]},
    {"smiles": "O=C(CS(=O)(=O)Cc1nnnn1C1CC1)NCC1CC1", "values": [
      {"measurement": "Percent Effect", "setting": "30.3 µM, […]", "value": 7.259, "unit": "%"}
    ]},
    {"smiles": "Cc1ccc2cccc(C(=O)NCC3CCN(C(C)C)C3)c2n1", "note": "(stereo not given)", "values": [
      {"measurement": "Percent Effect", "setting": "30.3 µM, […]", "value": 6.487, "unit": "%"}
    ]},
    {"smiles": "Cc1cccc(CN2CCC3(CCN(c4ccccn4)C3)C2=O)c1.O=C(O)C(F)(F)F", "note": "(stereo not given)", "values": [
      {"measurement": "Percent Effect", "setting": "30 µM, 30.03 µM", "value": 41.53, "unit": "%"}
    ]},
    {"smiles": "CC1=N[C@@]2(CC[C@@H]3CN(Cc4ccccc4F)C[C@@H]32)C(=O)N1CC1CC1.O=C(O)C(F)(F)F", "values": [
      {"measurement": "Percent Effect", "setting": "30 µM, 30.03 µM", "value": 16.75, "unit": "%"}
    ]},
    {"smiles": "CN1CCN(C)c2cc(NC(=O)c3cc[nH]n3)ccc2C1", "values": [
      {"measurement": "Percent Effect", "setting": "30.3 µM, […]", "value": 24.5, "unit": "%"}
    ]},
    {"smiles": "COc1ccc(OC)c(C2CCN(C(=O)CCc3n[nH]c(N)n3)C2)c1", "note": "(stereo not given)", "values": [
      {"measurement": "Percent Effect", "setting": "30.3 µM, […]", "value": 25.04, "unit": "%"}
    ]},
    {"smiles": "NC(=O)CCSCc1cc(Br)cc2cccnc12", "values": [
      {"measurement": "Percent Effect", "setting": "30.3 µM, […]", "value": 18.7, "unit": "%"}
    ]},
    {"smiles": "NC(=O)NC(=O)CCSCc1cc(F)cc2cccnc12", "values": [
      {"measurement": "Percent Effect", "setting": "30.3 µM, […]", "value": 50.58, "unit": "%"}
    ]},
    {"smiles": "CNC(=O)NC(=O)CCSCc1cc(F)cc2cccnc12", "values": [
      {"measurement": "Percent Effect", "setting": "30.3 µM, […]", "value": 2.728, "unit": "%"}
    ]},
    {"smiles": "CC(C)CN1C[C@H]2CCN(C(=O)NC3CCCC3)CC[C@H]2S1(=O)=O", "values": [
      {"measurement": "Percent Effect", "setting": "30.3 µM, […]", "value": 5.795, "unit": "%"}
    ]},
    {"smiles": "Cc1noc(CCCC(=O)N2CCNC(=O)C2)n1", "values": [
      {"measurement": "Percent Effect", "setting": "30.3 µM, […]", "value": 12.24, "unit": "%"}
    ]},
    {"smiles": "COCC(=O)NCc1cc(=O)n2c(n1)CN(C)CCC2.O=C(O)C(F)(F)F", "values": [
      {"measurement": "Percent Effect", "setting": "30.3 µM, […]", "value": 39.76, "unit": "%"}
    ]},
    {"smiles": "COCC(=O)NCc1cc(=O)n2c(n1)CN(Cc1ccncc1)CCC2", "values": [
      {"measurement": "Percent Effect", "setting": "30.3 µM, […]", "value": 55.54, "unit": "%"}
    ]},
    {"smiles": "COCC(=O)NCc1cc(=O)n2c(n1)CN(Cc1ccoc1)CCC2", "values": [
      {"measurement": "Percent Effect", "setting": "30.3 µM, […]", "value": 10.68, "unit": "%"}
    ]},
    {"smiles": "COCC(=O)NCc1cc(=O)n2c(n1)CN(CC1CC1)CCC2.O=C(O)C(F)(F)F", "values": [
      {"measurement": "Percent Effect", "setting": "30.3 µM, […]", "value": 0.4082, "unit": "%"}
    ]},
    {"smiles": "COCC(=O)NCc1cc(=O)n2c(n1)CN(Cc1ccsc1)CCC2", "values": [
      {"measurement": "Percent Effect", "setting": "30 µM, 30.03 µM", "value": 13.56, "unit": "%"}
    ]},
    {"smiles": "COCCN1CCCn2c(nc(CNC(=O)COC)cc2=O)C1.O=C(O)C(F)(F)F", "values": [
      {"measurement": "Percent Effect", "setting": "30.3 µM, […]", "value": 69.63, "unit": "%"}
    ]},
    {"smiles": "COc1ccccc1CNC(=O)c1[nH]ncc1Cl", "values": [
      {"measurement": "Percent Effect", "setting": "30.3 µM, […]", "value": -12.27, "unit": "%"}
    ]}
  ]
}
